# Measured values: publication PMC11006913
# Changes are numbered by the printed parent chain.
# Legend:
# Experiment in all cases: PBM; 200 nM protein, PBS
# Settings in all cases: dsDNA, one strand shown
# HOXB4 [1] = molecular target: HOXB4 (Homo sapiens, UniProt P17483 148-234)
# VENTX [2] = molecular target: T1, VENTX (Homo sapiens, UniProt O95231 78-163, R121Q)
# T1 sequence: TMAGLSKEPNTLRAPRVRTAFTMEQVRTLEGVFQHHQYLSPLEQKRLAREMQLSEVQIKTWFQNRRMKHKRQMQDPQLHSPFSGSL
# HOXA4 [3] = molecular target: HOXA4 (Homo sapiens, UniProt Q00056 201-287, W262R)
# VENTX [4] = molecular target: T2, VENTX (Homo sapiens, UniProt O95231 78-163)
# T2 sequence: T1 sequence with Q44R
# HOXA7 [5] = molecular target: HOXA7 (Homo sapiens, UniProt P31268 116-202)
# VENTX [6] = molecular target: T3, VENTX (Homo sapiens, UniProt O95231 78-163, Y115F)
# T3 sequence: T1 sequence with Y38F, Q44R
# HOXB6 [7] = molecular target: HOXB6 (Homo sapiens, UniProt P17509 132-218, K202E)
# HOXA2 [8] = molecular target: HOXA2 (Homo sapiens, UniProt O43364 129-215, R185T)
# HOXA4 [9] = molecular target: HOXA4 (Homo sapiens, UniProt Q00056 201-287, R217L)
# HOXB4 [10] = molecular target: HOXB4 (Homo sapiens, UniProt P17483 148-234, V174I)
# HOXA2 [11] = molecular target: HOXA2 (Homo sapiens, UniProt O43364 129-215, R185K)
# HOXA4 [12] = molecular target: HOXA4 (Homo sapiens, UniProt Q00056 201-287)
# HOXC10 [13] = molecular target: HOXC10 (Homo sapiens, UniProt Q9NYD6 254-340, K271E)
# VAX1 [14] = molecular target: VAX1 (Homo sapiens, UniProt Q5SQQ9 86-172)
# VAX1 [15] = molecular target: VAX1 (Homo sapiens, UniProt Q5SQQ9 86-172, T142I)
# HOXA2 [16] = molecular target: HOXA2 (Homo sapiens, UniProt O43364 129-215, Y150S)
# HOXA7 [17] = molecular target: HOXA7 (Homo sapiens, UniProt P31268 116-202, W177C)
# HOXA4 [18] = molecular target: HOXA4 (Homo sapiens, UniProt Q00056 201-287, W262F)
# HOXA2 [19] = molecular target: HOXA2 (Homo sapiens, UniProt O43364 129-215)
# VAX1 [20] = molecular target: VAX1 (Homo sapiens, UniProt Q5SQQ9 86-172, K157R)
# HOXB6 [21] = molecular target: HOXB6 (Homo sapiens, UniProt P17509 132-218)
# HOXB9 [22] = molecular target: HOXB9 (Homo sapiens, UniProt P17482 171-250, T197M)
# ALX4 [23] = molecular target: ALX4 (Homo sapiens, UniProt Q9H161 200-286)
# ALX4 [24] = molecular target: ALX4 (Homo sapiens, UniProt Q9H161 200-286, Q225E)
# HOXB9 [25] = molecular target: HOXB9 (Homo sapiens, UniProt P17482 171-250)
# MSX2 [26] = molecular target: MSX2 (Homo sapiens, UniProt P35548 130-214, R199I)
# MSX2 [27] = molecular target: MSX2 (Homo sapiens, UniProt P35548 130-214)
# HOXB9 [28] = molecular target: HOXB9 (Homo sapiens, UniProt P17482 171-250, R186Q)
# MSX2 [29] = molecular target: MSX2 (Homo sapiens, UniProt P35548 130-214, F161Y)
# HOXC10 [30] = molecular target: HOXC10 (Homo sapiens, UniProt Q9NYD6 254-340)
# PRRX1 [31] = molecular target: PRRX1 (Homo sapiens, UniProt P54821 80-166, F113S)
# HESX1 = HESX1 (Homo sapiens, UniProt Q9UBX0 95-180, R109Q)
# PRRX1 [32] = molecular target: PRRX1 (Homo sapiens, UniProt P54821 80-166)
# Chain of PRRX1 (Homo sapiens, UniProt P54821 80-166) (P54821 80-166): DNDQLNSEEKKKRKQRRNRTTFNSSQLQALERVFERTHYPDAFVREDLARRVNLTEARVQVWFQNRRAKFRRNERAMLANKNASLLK
# Chain of HOXA2 (Homo sapiens, UniProt O43364 129-215, Y150S) (O43364 129-215 Y150S): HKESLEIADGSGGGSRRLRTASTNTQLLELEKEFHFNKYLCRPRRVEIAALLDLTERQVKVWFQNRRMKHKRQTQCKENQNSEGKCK
# Chain of HOXB4 (Homo sapiens, UniProt P17483 148-234, V174I) (P17483 148-234 V174I): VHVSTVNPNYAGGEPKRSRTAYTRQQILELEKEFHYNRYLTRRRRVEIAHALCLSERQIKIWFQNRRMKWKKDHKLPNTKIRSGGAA
# Chain of HOXA2 (Homo sapiens, UniProt O43364 129-215, R185K) (O43364 129-215 R185K): as the sequence (O43364 129-215 Y150S) above, with S22Y, R57K counted along it
# Chain of HOXA2 (Homo sapiens, UniProt O43364 129-215) (O43364 129-215): as the sequence (O43364 129-215 Y150S) above, with S22Y counted along it
# Chain of HOXA2 (Homo sapiens, UniProt O43364 129-215, R185T) (O43364 129-215 R185T): as the sequence (O43364 129-215 Y150S) above, with S22Y, R57T counted along it
# Chain of HOXB4 (Homo sapiens, UniProt P17483 148-234) (P17483 148-234): as the sequence (P17483 148-234 V174I) above, with I27V counted along it
# Chain of HOXC10 (Homo sapiens, UniProt Q9NYD6 254-340, K271E) (Q9NYD6 254-340 K271E): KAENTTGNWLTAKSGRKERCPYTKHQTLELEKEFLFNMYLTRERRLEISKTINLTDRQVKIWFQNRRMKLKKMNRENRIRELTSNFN
# Chain of VAX1 (Homo sapiens, UniProt Q5SQQ9 86-172, T142I) (Q5SQQ9 86-172 T142I): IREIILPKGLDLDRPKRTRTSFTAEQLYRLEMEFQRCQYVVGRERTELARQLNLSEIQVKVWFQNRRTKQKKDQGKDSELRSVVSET
# Chain of HOXA4 (Homo sapiens, UniProt Q00056 201-287) (Q00056 201-287): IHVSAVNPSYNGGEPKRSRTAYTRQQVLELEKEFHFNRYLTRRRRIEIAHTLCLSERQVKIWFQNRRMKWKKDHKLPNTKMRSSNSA
# Chain of HOXA4 (Homo sapiens, UniProt Q00056 201-287, W262F) (Q00056 201-287 W262F): as the sequence (Q00056 201-287) above, with W62F counted along it
# Chain of HOXA4 (Homo sapiens, UniProt Q00056 201-287, W262R) (Q00056 201-287 W262R): as the sequence (Q00056 201-287) above, with W62R counted along it
# Chain of VAX1 (Homo sapiens, UniProt Q5SQQ9 86-172) (Q5SQQ9 86-172): as the sequence (Q5SQQ9 86-172 T142I) above, with I57T counted along it
# Chain of VAX1 (Homo sapiens, UniProt Q5SQQ9 86-172, K157R) (Q5SQQ9 86-172 K157R): as the sequence (Q5SQQ9 86-172 T142I) above, with I57T, K72R counted along it
# Chain of HOXA4 (Homo sapiens, UniProt Q00056 201-287, R217L) (Q00056 201-287 R217L): as the sequence (Q00056 201-287) above, with R17L counted along it
# Chain of ALX4 (Homo sapiens, UniProt Q9H161 200-286) (Q9H161 200-286): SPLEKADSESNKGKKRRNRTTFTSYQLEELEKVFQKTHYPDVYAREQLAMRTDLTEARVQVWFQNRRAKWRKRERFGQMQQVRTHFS
# Chain of HOXB9 (Homo sapiens, UniProt P17482 171-250) (P17482 171-250): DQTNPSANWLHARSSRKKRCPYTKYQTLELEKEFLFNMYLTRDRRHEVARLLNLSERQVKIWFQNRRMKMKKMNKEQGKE
# Chain of HOXA7 (Homo sapiens, UniProt P31268 116-202) (P31268 116-202): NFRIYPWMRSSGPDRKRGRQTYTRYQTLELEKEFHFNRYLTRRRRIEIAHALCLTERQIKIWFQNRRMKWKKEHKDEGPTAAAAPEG
# Chain of ALX4 (Homo sapiens, UniProt Q9H161 200-286, Q225E) (Q9H161 200-286 Q225E): as the sequence (Q9H161 200-286) above, with Q26E counted along it
# Chain of HOXB9 (Homo sapiens, UniProt P17482 171-250, T197M) (P17482 171-250 T197M): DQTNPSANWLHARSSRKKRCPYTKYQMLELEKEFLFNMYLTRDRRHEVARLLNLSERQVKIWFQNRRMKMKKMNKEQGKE
# Chain of HOXB9 (Homo sapiens, UniProt P17482 171-250, R186Q) (P17482 171-250 R186Q): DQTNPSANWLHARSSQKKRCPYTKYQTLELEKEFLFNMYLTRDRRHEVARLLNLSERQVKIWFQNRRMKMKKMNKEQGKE
# Chain of HESX1 (Q9UBX0 95-180 R109Q): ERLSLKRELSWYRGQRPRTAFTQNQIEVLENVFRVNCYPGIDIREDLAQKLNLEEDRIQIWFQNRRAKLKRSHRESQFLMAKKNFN
# Chain of MSX2 (Homo sapiens, UniProt P35548 130-214, R199I) (P35548 130-214 R199I): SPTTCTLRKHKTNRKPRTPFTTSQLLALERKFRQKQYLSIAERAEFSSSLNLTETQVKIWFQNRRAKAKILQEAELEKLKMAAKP
# Chain of MSX2 (Homo sapiens, UniProt P35548 130-214) (P35548 130-214): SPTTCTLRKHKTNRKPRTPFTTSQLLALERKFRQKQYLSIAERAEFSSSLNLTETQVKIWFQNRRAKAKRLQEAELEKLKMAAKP
# Chain of HOXC10 (Homo sapiens, UniProt Q9NYD6 254-340) (Q9NYD6 254-340): as the sequence (Q9NYD6 254-340 K271E) above, with E18K counted along it
# Chain of PRRX1 (Homo sapiens, UniProt P54821 80-166, F113S) (P54821 80-166 F113S): as the sequence (P54821 80-166) above, with F34S counted along it
# Chain of MSX2 (Homo sapiens, UniProt P35548 130-214, F161Y) (P35548 130-214 F161Y): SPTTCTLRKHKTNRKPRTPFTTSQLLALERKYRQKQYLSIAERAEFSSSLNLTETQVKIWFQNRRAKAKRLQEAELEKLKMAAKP
# Chain of HOXA7 (Homo sapiens, UniProt P31268 116-202, W177C) (P31268 116-202 W177C): as the sequence (P31268 116-202) above, with W62C counted along it
# Chain of HOXB6 (Homo sapiens, UniProt P17509 132-218, K202E) (P17509 132-218 K202E): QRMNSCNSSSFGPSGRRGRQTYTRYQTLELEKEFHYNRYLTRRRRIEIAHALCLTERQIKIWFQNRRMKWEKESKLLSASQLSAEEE
# Chain of HOXB6 (Homo sapiens, UniProt P17509 132-218) (P17509 132-218): as the sequence (P17509 132-218 K202E) above, with E71K counted along it
sequence,measurement,setting,value
GTTAATGA,binding signal,HOXB4 [1],"13.3 upbm affinity estimate (log intensity, higher = more binding, comparable within an allelic series)"
same,binding signal,VENTX [2],"11.9 upbm affinity estimate (log intensity, higher = more binding, comparable within an allelic series)"
same,binding signal,HOXA4 [3],"10.7 upbm affinity estimate (log intensity, higher = more binding, comparable within an allelic series)"
same,binding signal,VENTX [4],"12.6 upbm affinity estimate (log intensity, higher = more binding, comparable within an allelic series)"
same,binding signal,HOXA7 [5],"11.3 upbm affinity estimate (log intensity, higher = more binding, comparable within an allelic series)"
same,binding signal,VENTX [6],"11.9 upbm affinity estimate (log intensity, higher = more binding, comparable within an allelic series)"
same,binding signal,HOXB6 [7],"9.94 upbm affinity estimate (log intensity, higher = more binding, comparable within an allelic series)"
same,binding signal,HOXA2 [8],"13.1 upbm affinity estimate (log intensity, higher = more binding, comparable within an allelic series)"
same,binding signal,HOXA4 [9],"12.7 upbm affinity estimate (log intensity, higher = more binding, comparable within an allelic series)"
same,binding signal,HOXB4 [10],"14 upbm affinity estimate (log intensity, higher = more binding, comparable within an allelic series)"
same,binding signal,HOXA2 [11],"13.5 upbm affinity estimate (log intensity, higher = more binding, comparable within an allelic series)"
same,binding signal,HOXA4 [12],"14.1 upbm affinity estimate (log intensity, higher = more binding, comparable within an allelic series)"
same,binding signal,HOXC10 [13],"11.9 upbm affinity estimate (log intensity, higher = more binding, comparable within an allelic series)"
same,binding signal,VAX1 [14],"13.5 upbm affinity estimate (log intensity, higher = more binding, comparable within an allelic series)"
same,binding signal,VAX1 [15],"13.4 upbm affinity estimate (log intensity, higher = more binding, comparable within an allelic series)"
same,binding signal,HOXA2 [16],"10.9 upbm affinity estimate (log intensity, higher = more binding, comparable within an allelic series)"
same,binding signal,HOXA7 [17],"8.79 upbm affinity estimate (log intensity, higher = more binding, comparable within an allelic series)"
same,binding signal,HOXA4 [18],"12.3 upbm affinity estimate (log intensity, higher = more binding, comparable within an allelic series)"
same,binding signal,HOXA2 [19],"12.8 upbm affinity estimate (log intensity, higher = more binding, comparable within an allelic series)"
same,binding signal,VAX1 [20],"13.3 upbm affinity estimate (log intensity, higher = more binding, comparable within an allelic series)"
same,binding signal,HOXB6 [21],"11.8 upbm affinity estimate (log intensity, higher = more binding, comparable within an allelic series)"
ATCATTAG,binding signal,HOXB4 [1],"13.5 upbm affinity estimate (log intensity, higher = more binding, comparable within an allelic series)"
same,binding signal,VENTX [2],"11.7 upbm affinity estimate (log intensity, higher = more binding, comparable within an allelic series)"
same,binding signal,HOXA4 [3],"10.6 upbm affinity estimate (log intensity, higher = more binding, comparable within an allelic series)"
same,binding signal,VENTX [4],"12.5 upbm affinity estimate (log intensity, higher = more binding, comparable within an allelic series)"
same,binding signal,VENTX [6],"11.8 upbm affinity estimate (log intensity, higher = more binding, comparable within an allelic series)"
same,binding signal,HOXA2 [8],"12.9 upbm affinity estimate (log intensity, higher = more binding, comparable within an allelic series)"
same,binding signal,HOXA4 [9],"12.3 upbm affinity estimate (log intensity, higher = more binding, comparable within an allelic series)"
same,binding signal,HOXB4 [10],"14.2 upbm affinity estimate (log intensity, higher = more binding, comparable within an allelic series)"
same,binding signal,HOXA2 [11],"13.6 upbm affinity estimate (log intensity, higher = more binding, comparable within an allelic series)"
same,binding signal,HOXA4 [12],"14.1 upbm affinity estimate (log intensity, higher = more binding, comparable within an allelic series)"
same,binding signal,VAX1 [14],"13.2 upbm affinity estimate (log intensity, higher = more binding, comparable within an allelic series)"
same,binding signal,VAX1 [15],"13.1 upbm affinity estimate (log intensity, higher = more binding, comparable within an allelic series)"
same,binding signal,HOXA2 [16],"10.9 upbm affinity estimate (log intensity, higher = more binding, comparable within an allelic series)"
same,binding signal,HOXA4 [18],"12 upbm affinity estimate (log intensity, higher = more binding, comparable within an allelic series)"
same,binding signal,HOXA2 [19],"12.7 upbm affinity estimate (log intensity, higher = more binding, comparable within an allelic series)"
same,binding signal,VAX1 [20],"13.1 upbm affinity estimate (log intensity, higher = more binding, comparable within an allelic series)"
CCCCCTCG,binding signal,HOXB4 [1],"7.86 upbm affinity estimate (log intensity, higher = more binding, comparable within an allelic series)"
same,binding signal,HOXB9 [22],"8.45 upbm affinity estimate (log intensity, higher = more binding, comparable within an allelic series)"
same,binding signal,ALX4 [23],"8.09 upbm affinity estimate (log intensity, higher = more binding, comparable within an allelic series)"
same,binding signal,ALX4 [24],"7.97 upbm affinity estimate (log intensity, higher = more binding, comparable within an allelic series)"
same,binding signal,HOXA2 [8],"7.09 upbm affinity estimate (log intensity, higher = more binding, comparable within an allelic series)"
same,binding signal,HOXB9 [25],"8.63 upbm affinity estimate (log intensity, higher = more binding, comparable within an allelic series)"
same,binding signal,HOXB4 [10],"7.85 upbm affinity estimate (log intensity, higher = more binding, comparable within an allelic series)"
same,binding signal,MSX2 [26],"9.51 upbm affinity estimate (log intensity, higher = more binding, comparable within an allelic series)"
same,binding signal,HOXA2 [11],"10.2 upbm affinity estimate (log intensity, higher = more binding, comparable within an allelic series)"
same,binding signal,MSX2 [27],"9.66 upbm affinity estimate (log intensity, higher = more binding, comparable within an allelic series)"
same,binding signal,HOXB9 [28],"8.59 upbm affinity estimate (log intensity, higher = more binding, comparable within an allelic series)"
same,binding signal,MSX2 [29],"9.64 upbm affinity estimate (log intensity, higher = more binding, comparable within an allelic series)"
same,binding signal,HOXA2 [16],"10.3 upbm affinity estimate (log intensity, higher = more binding, comparable within an allelic series)"
same,binding signal,HOXA2 [19],"7.14 upbm affinity estimate (log intensity, higher = more binding, comparable within an allelic series)"
ACCGTGGG,binding signal,HOXC10 [30],"10.1 upbm affinity estimate (log intensity, higher = more binding, comparable within an allelic series)"
same,binding signal,HOXC10 [13],"10 upbm affinity estimate (log intensity, higher = more binding, comparable within an allelic series)"
ATTAATCA,binding signal,PRRX1 [31],"11.3 upbm affinity estimate (log intensity, higher = more binding, comparable within an allelic series)"
same,binding signal,HESX1,"8.96 upbm affinity estimate (log intensity, higher = more binding, comparable within an allelic series)"
same,binding signal,PRRX1 [32],"13.3 upbm affinity estimate (log intensity, higher = more binding, comparable within an allelic series)"
